Laboratory results published in PubChem BioAssay (NCI).
Compounds without any hit were thinned out: in the full panel of roughly 83,000, 20% have a hit.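 Interpretation: 100, growth as untreated; towards 0, rising growth inhibition; 0, no net growth; 0 to -100, cell death. Compounds scoring below 10 were considered active.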 Values without a mark were called inactive. Active and inactive are the calls of the source.

Tests used:
Assay in all cases: NCI-60 one-dose screen, 48 h (100 = growth as untreated, 0 = no growth, -100 = all killed)
Settings in all cases: 10 µM unless noted
T-47D breast = tested on: T-47D breast
BT-549 breast = tested on: BT-549 breast
SW-620 colon = tested on: SW-620 colon
MCF7 breast = tested on: MCF7 breast
HCT-116 colon = tested on: HCT-116 colon
HCC-2998 colon = tested on: HCC-2998 colon
KM12 colon = tested on: KM12 colon
MDA-MB-435 melanoma = tested on: MDA-MB-435 melanoma

| Structure (SMILES) | growth (T-47D breast) | growth (BT-549 breast) | growth (SW-620 colon) | growth (MCF7 breast) | growth (HCT-116 colon) | growth (HCC-2998 colon) | growth (KM12 colon) | growth (MDA-MB-435 melanoma) |
| --- | --- | --- | --- | --- | --- | --- | --- | --- |
| O=C(NC1CCS(=O)(=O)C1)c1ccc(C(=O)c2ccccc2)cc1 (stereo unspecified) | 107% | 121% | 95.8% | 105% | 104% | 103% | 125% | – |
| CC(NC(N)=S)c1ccccc1 (stereo unspecified) | 89.6% | 118% | 98.7% | 94.5% | 107% | – | 104% | 106% |
| Nc1ncnc2c1CN(Cc1ccccc1)CC2 | 105% | 108% | 107% | 93.6% | 102% | 98.5% | 108% | – |
| COc1ccc(CNC(=O)c2c(C)n([O-])c3ccccc3[n+]2=O)cc1 | 81.3% | 76.8% | 108% | 91% | 97.9% | – | 131% | 124% |
| Cc1ccccc1NC(=O)NC(CC(N)=O)c1ccc2c(c1)nc(-c1cccc(Oc3ccc(C(C)(C)C)cc3)c1)n2CCCN1CCCCC1C (stereo unspecified) | 47.4% | 93.7% | -62.2% (active) | -76.3% (active) | -73.7% (active) | – | -35.3% (active) | -53.7% (active) |
| COc1cccc(/C=C2\Cc3ccccc3C2=O)c1 | 100% | 103% | 104% | 58.8% | 96.3% | 105% | 95.2% | – |
| O=C1NC(=S)S/C1=C\c1cc(Br)ccc1O | 82.9% | 104% | 97.6% | 106% | 103% | 103% | 90.6% | – |
| CC(=O)Nc1cc2c3c(cccc3c1)-c1ccccc1-2 | 75.4% | 64.7% | 99.7% | 96.9% | 95.9% | 87.8% | 51.1% | – |
| CC(=O)Nc1ccc(C(=O)COc2ccc(/C=C3\CCc4ccccc4C3=O)cc2)cc1 | 91% | 97.1% | 113% | 122% | 106% | 118% | – | – |
| COc1ccc2ncccc2c1Cc1c(OC)ccc2ncccc12 | 59.8% | 90.3% | 40.5% | 57% | 59.2% | – | 52.1% | 12.4% |
| Nc1ccccc1-c1ccn[nH]1 | 93.5% | 91.2% | 96.7% | 100% | 92.7% | – | 82.3% | 93.2% |
| COc1cccc(/C=N/Nc2nc3ccccc3s2)c1OC | 67.5% | 78.5% | 96.7% | 63.2% | 42.5% | – | 70.5% | 91.5% |
| Cc1ccc2c(c1)C(=O)/C(=C\Nc1ccc(C(N)=O)cc1)C(O)O2 (stereo unspecified) | 73.9% | 82.4% | 93.2% | 96.6% | 93.5% | 134% | 88.2% | – |
| CCOC(=O)C(C(=O)OCC)C1CCCCC1 | 100% | 104% | 104% | 98.6% | 104% | 111% | 105% | – |
| COc1cccc(C=Nc2cc(C(C)C)c(O)cc2C)c1O | 51.7% | 101% | 105% | 92.5% | 99.1% | 115% | 109% | – |
| CN1CCC[C@@H]1CCO[C@](C)(c1ccccc1)c1ccc(Cl)cc1 | 56.1% | 69.1% | 80% | 63.3% | 47.9% | 61.8% | 88% | – |
| COc1cc(/C=N/NC(=O)c2ccc(C(F)(F)F)nc2Nc2ccc(Cl)cc2C)ccc1O | 33.7% | 16% | 26.2% | 27.8% | 11.3% | 42.8% | 24.5% | – |
| Nc1c(C(=O)Nc2cccc(Cl)c2)sc2nc3c(cc12)C(O)CCC3 (stereo unspecified) | 52.3% | 56% | 43.9% | 17.8% | 19.1% | – | 26.9% | -37.5% (active) |

| Structure (SMILES) | growth (T-47D breast) | growth (BT-549 breast) | growth (SW-620 colon) | growth (MCF7 breast) | growth (HCT-116 colon) | growth (HCC-2998 colon) | growth (KM12 colon) | growth (MDA-MB-435 melanoma) |
| --- | --- | --- | --- | --- | --- | --- | --- | --- |
| Nc1nc(NC2CC2)c2ncn(C3C=CC(CO)C3)c2n1 (stereo unspecified) | 110% | 115% | 106% | 107% | 109% | – | 99.7% | 105% |
| O=C(COc1cccc(/C=C2\Oc3ccc4ccccc4c3C2=O)c1)c1ccc([N+](=O)[O-])cc1 | 64% | -81.9% (active) | 80% | 49.3% | 58.5% | 108% | 88.3% | – |
| COc1ccc(Cl)cc1Nc1nc(C(F)(F)F)ccc1C(=O)N/N=C/c1c(Cl)cccc1Cl | 42.2% | 48.6% | 36.9% | 185% | 51.4% | 63.5% | 52.7% | – |
| CC1CN(CC(O)c2ccc(Br)cc2)CCO1 (stereo unspecified) | 107% | 106% | 109% | 105% | 108% | 103% | 107% | – |
| Oc1ccc(/C=N/Nc2nc3ccccc3s2)c(O)c1 | 26.8% | 43.8% | 41.9% | 26.5% | 25.2% | – | 15.7% | 39.7% |
| C[C@]12CCC(=O)C=C1CCC1C2[C@@H](O)C[C@@]2(C)C1CC[C@]2(O)C(=O)COC(=O)CCC(=O)O (stereo partly specified) | 114% | 100% | 113% | 102% | 106% | 98% | 109% | – |
| COC(=O)C1CCN(S(=O)(=O)c2ccc(-c3ccccc3)cc2)CC1 | 102% | 129% | 102% | 99.7% | 115% | 103% | 102% | – |
| O=C1NC(=O)/C(=C\c2ccco2)S1 | 95.4% | 104% | 100% | 104% | 108% | 116% | 103% | – |
| CC(=O)Nc1ccc(C(=O)COc2cccc(/C=C3\CCc4ccccc4C3=O)c2)cc1 | 67.9% | 66% | 47% | 19.6% | 81% | – | 91% | 85.8% |
| C[C@H]1C(=O)N2c3ccccc3[C@@]3(O)C[C@@H](n4cnc5ccccc5c4=O)C(=O)N1[C@@H]23 | 99.1% | 103% | 107% | 98.9% | 93.8% | 98.5% | 113% | – |
| CN1CCN(CCCOc2ccc3ncnc(Nc4ccc(OCc5cccc(F)c5)c(Cl)c4)c3c2)CC1 | -15.6% (active) | 72% | -78.7% (active) | -69.2% (active) | -87.9% (active) | -80.9% (active) | -56% (active) | – |
| COc1ccc(/C=C2/SC(=Nc3c(C)nn(-c4ccccc4)c3N)NC2=O)cc1 | 60.9% | 26.8% | 18.5% | 8.99% (active) | 16.8% | 53.5% | 28.6% | – |
| O=C(CSc1ncc(-c2ccccc2)n1-c1ccccc1)Nc1ccc(-c2nc3ccccc3s2)cc1 | 56.3% | 103% | 64.4% | 31.2% | 42.1% | – | 51.1% | 55.9% |
| COc1cc(C2CC(C3C(=O)N(C)C(=O)N(C)C3=O)=NN2C=O)cc(OC)c1OC (stereo unspecified) | 83.8% | 106% | 97.7% | 97.6% | 102% | 100% | 102% | – |
| COc1ccc(-c2nc3sc4c(c3c(=O)[nH]2)CCCCCC4)cc1 | 64.2% | 75.3% | 29% | 54.1% | 33.9% | – | 34.8% | 2.83% (active) |
| COc1ccc2c(=O)c(OC)c(-c3cc(OC)c(OC)c(OC)c3)oc2c1 | 76.1% | 117% | 92.2% | 88% | 87.2% | 82.5% | 97.8% | – |
| NC(=O)c1cc(Cl)ccc1NC(=O)c1ccccc1-c1ccccc1 | 26.9% | – | 27.4% | 25.4% | 23.2% | 49.3% | 16.9% | -63.7% (active) |
| NS(=O)(=O)c1ccc(N2CC(c3nc4ccccc4[nH]3)CC2=O)cc1 (stereo unspecified) | 88.8% | – | 104% | 94.9% | 104% | 99.1% | 97.6% | 104% |
